# Most compounds without a hit are left out; they make up all but 4.2% or so of the library.
# hgDAF12 agonist: H. glycines DAF-12 receptor agonists, primary screen, cell-based, luminescence, HEK293, GAL4 fusion, UAS-luciferase; Nuclear hormone receptor DAF-12 (Heterodera glycines), GAL4 fusion; HEK293 GAL4-hgDAF12 UAS-luciferase reporter, agonist luminescence; normalized to butyrate control; activation, % at 6.8 µM; 370,000 tested, 1.8% active; AID 687014, 2013;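 active = activation above a cutoff set at the mean of all screened compounds plus 3 SD, cut at about 10% in these data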;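 note: 0% = DMSO wells and 100% = sodium butyrate wells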
# DAX1 inh: DAX1 (NR0B1) inhibitors on StAR promoter, primary screen, cell-based, luminescence, SF-1 (NR5A1), full-length DAX-1. HEK293T StAR-luciferase reporter, SF-1/DAX-1 repression relief. inhibition, % at 6.8 µM. 370,000 tested, 1.1% active;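 active = inhibition above the mean over all tested compounds plus 3 SD, cut at about 3.6% in these data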;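 note: 0% = DAX-1 cells with DMSO and 100% = cells lacking DAX-1 with DMSO; higher inhibition means more luminescence from relief of DAX-1 repression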
# hcDAF-12 act: H. contortus DAF-12 nuclear receptor activators, primary screen, cell-based, luminescence, HEK293, lit1-tk-luc reporter. 370,000 tested, 1.4% active. HEK293 hcDAF-12 lit1-tk-luc reporter; 0% DMSO, 100% Δ7-dafachronic acid. AID 652067, 2013. activation, % at 6.8 µM;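 active = activation above the mean of all tested compounds plus 3 SD, cut at about 5.5% in these data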;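 note: 100% = response to 3 µM Δ7-dafachronic acid high control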
# SMARCA2 activ: SMARCA2 (BRM) function activators, primary screen, cell-based, luminescence, high throughput; MG213 cells, MMTV-luciferase reporter, dexamethasone, overnight; activation, % at 9.1 µM; 370,000 tested, 1% active; AID 652017, 2013; in the data active = activation above about 7.8%;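 note: 0% = vehicle wells and 100% = reference activator wells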
# ssDAF-12 act: S. stercoralis DAF-12 nuclear receptor activators, primary screen, cell-based, luminescence, HEK293, GRIP1 co-expression, lit1-tk-luc; Nuclear hormone receptor DAF-12 (Strongyloides stercoralis); HEK293 ssDAF-12/GRIP1 lit1-tk-luc reporter; % of 3 µM dafachronic acid response; activation, % at 6.8 µM; 370,000 tested, 1% active; AID 652126, 2013;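 active = activation above the mean over all tested compounds plus 3 SD, cut at about 0.9% in these data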;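 note: 0% = DMSO-only wells and 100% = 3 µM delta7-dafachronic acid wells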
# LXRb hcDAF ctr: LXR agonists, Gal4 luciferase reporter, confirmation, counter-screen for hcDAF-12 agonist project, cell-based, luminescence, HEK293, H. contortus campaign; HEK293 Gal4-LXR tk-luc reporter, 24 h; normalized: DMSO 0%, positive control 100%; activation, % at 6.8 µM; shares compounds with hcDAF-12 act; AID 743027, 2013; 3,400 tested, under 10 active;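 active = mean percent activation of the reporter above a cutoff set as the average over tested compounds plus their standard deviation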
# Target sequence (P55055 whole entry, looked up, the tested form may be a part): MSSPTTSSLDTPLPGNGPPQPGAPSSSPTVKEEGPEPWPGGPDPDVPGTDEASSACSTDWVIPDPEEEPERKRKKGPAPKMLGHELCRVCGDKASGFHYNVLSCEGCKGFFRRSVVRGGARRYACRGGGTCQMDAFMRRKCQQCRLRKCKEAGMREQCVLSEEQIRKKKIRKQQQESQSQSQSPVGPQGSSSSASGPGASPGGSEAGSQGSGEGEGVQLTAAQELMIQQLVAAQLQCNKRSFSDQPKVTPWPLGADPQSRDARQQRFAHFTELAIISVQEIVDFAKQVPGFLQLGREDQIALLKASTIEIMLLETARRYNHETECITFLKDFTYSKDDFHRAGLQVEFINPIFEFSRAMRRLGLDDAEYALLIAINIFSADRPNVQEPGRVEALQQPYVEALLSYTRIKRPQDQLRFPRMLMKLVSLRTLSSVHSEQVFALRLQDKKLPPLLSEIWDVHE
# hcDAF12 ag: H. contortus DAF-12 receptor agonists, confirmation, cell-based, luminescence, HEK293, lit1-tk-luc, triplicate; 3,400 tested, 61% active; HEK293 hcDAF-12 lit1-tk-luc reporter; % of Δ7-dafachronic acid response; AID 743032, 2013; shares compounds with hcDAF-12 act; activation, % at 6.8 µM;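 active = mean activation across triplicate tests above the threshold derived from the earlier primary screen, cut at about 5.5% in these data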;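 note: 0% = DMSO only wells and 100% = 3 µM Δ7-dafachronic acid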
# Active calls of the source: *; . = no result given.
SMILES,hgDAF12 agonist,DAX1 inh,hcDAF-12 act,SMARCA2 activ,ssDAF-12 act,LXRb hcDAF ctr,hcDAF12 ag
CCCC1CCC2(CC1)CCC2OC(=S)Nc1ccccc1C(F)(F)F (stereo unspecified),3,.,-1,.,-1,.,.
CCCc1cc(=O)n2[nH]c(-c3cccc(Br)c3)cc2n1,8,1,7.7*,1,-1,1,7.3*
C/C(=N\NC(=O)c1ccccn1)c1ccc(Cl)cc1,9,3,5,5,0,.,.
Cc1ccc2c(C)c(C(=O)N(C)C(C)c3ccncn3)oc2c1C (stereo unspecified),0,2,-1,-1,-1,.,.
Nc1ccc2nn(-c3ccccc3)nc2c1,8,1,4,-2,0,.,.
CC(C)(C)N=C1NN=C(c2ccc(Cl)cc2)CS1,0,0,1,0,-1,.,.
CCCCn1cnc2c(sc3nc4c(cc32)CSC(C)(C)C4)c1=O,13*,1,7.0*,4,0,1,5.6*
COc1ccc2nc(SCC(=O)Nc3ccc4c(c3)OCCO4)[nH]c2c1,-8,-3,-5,-8,-3,.,.
COc1ccc(Cl)cc1C(=O)Nc1ccc2c(c1)OCO2,8,3,7.3*,1,1.5*,1,10*
Cc1cccc(NCc2nc3ccccc3n2C)c1,10,2,7.5*,7,1,0,6.9*
CC(C)c1ccccc1NC(=O)COC(=O)Cc1c[nH]c2ccccc12,3,1,7.9*,0,1.3*,0,4
CN(C)S(=O)(=O)c1ccc(Cl)c(-c2nnc3n2CCCCC3)c1,0,1,7.8*,-4,0,0,3
COc1ccc2oc(C(=O)CCC(=O)O)c(N)c2c1,3,3,2,0,-1,.,.
Cc1cc(N)n2ncc(-c3ccc(Cl)cc3)c2n1,10,3,6.7*,7,0,1,5
CCc1ccc(CNc2ccc3c(c2)ncn3C(C)(C)C)cc1,4,1,5,-1,0,.,.
CCOC1=C2CN(S(=O)(=O)c3ccc(C)cc3)C(c3cccc(Cl)c3)CC2N(S(=O)(=O)c2ccc(C)cc2)C(c2ccncc2)C1 (stereo unspecified),2,2,0,-2,0,.,.
Cc1ccccc1-c1cc2c(nn1)-c1ccccc1C2=O,5,0,7.2*,3,1.5*,1,6.2*
O=C(Nc1ccc2nc3ccccc3nc2c1)c1ccc(Br)cc1,0,0,-2,-3,-2,.,.
O=C(Cc1ccc(O)cc1)NC1CCCCCC1,8,1,6.8*,0,0,0,4
COc1ccc2c(c1)C1=NN(/C(C)=C/C(C)=O)C(c3ccc(F)cc3)C1CC2 (stereo unspecified),6,1,9.5*,0,1.3*,0,5.7*
COc1ccc(CN2CCNC(=O)C2CC(=O)N2CCCN(C(C)=O)CC2)cc1OC (stereo unspecified),3,0,-1,1,-1,.,.
c1nc2nc3c(c(N4CCCC4)n2n1)CCCC3,-2,0,-1,-6,-1,.,.
Fc1ccc(-n2nnc(-c3nccs3)n2)cc1,8,2,4,5,0,.,.
CCOc1ccc(NC(=O)c2cnccn2)cc1,9,2,2,6,0,.,.
Cn1c(NNC(=O)CCC2CCCCC2)cc(=O)n(C)c1=O,2,-1,0,2,-1,.,.
SMILES,hgDAF12 agonist,DAX1 inh,hcDAF-12 act,SMARCA2 activ,ssDAF-12 act,LXRb hcDAF ctr,hcDAF12 ag
O=C(Nc1ncccn1)c1cccc(F)c1,8,0,7.0*,4,0,0,1
Cc1cnc(C(=O)OCC(=O)Nc2cc(Cl)ccc2C#N)cn1,3,-1,6.6*,-4,0,0,4
CC(C)C(=O)Nc1ccc(-c2nc3ncccc3o2)cc1,9,2,3,3,1,.,.
COc1ccc(OC)c(Nc2nc(-c3cccs3)cs2)c1,4,0,7.4*,3,0.9*,0,5
COc1ccc(-n2ncc(N(C)n3cccc3)c(Cl)c2=O)cc1,12*,3.9*,6.8*,6,0,1,4
COC(=O)c1cc2c(c3c4cc(F)ccc4n(S(=O)(=O)c4ccc(C)cc4)c13)C(=O)N(Cc1ccc(C(F)(F)F)cc1)C2,0,-1,3,-1,-1,.,.
CNS(=O)(=O)/C=C/c1ccccc1CCNC(=O)OC(C)(C)C,2,-2,-2,-3,-1,.,.
CC(=O)CC[C@@H]1CC[C@]2(CCCN(C(=O)c3ccco3)C2)O1,0,0,0,-2,0,.,.
CCC(c1c[nH]c2ccccc12)c1cn(C)c2ccccc12 (stereo unspecified),4,0,5,-5,-1,.,.
Nc1c(C(=O)c2ccccc2)oc2ccc(Br)cc12,13*,4.3*,9.9*,3,1.3*,1,8.3*
CCc1nc2ccc(C(=O)Nc3ccc4c(c3)OCC(=O)N4)cn2c1N(C)C(=O)Cc1ccccc1,3,0,-2,-1,-1,.,.
COc1cccc(C=NNc2nc3ccccc3s2)c1OC,13*,3.6*,7.6*,6,0,1,3
O=C(OCC(=O)c1c[nH]c2ccccc12)c1cc2ccccc2cc1O,1,0,8.0*,-5,-1,0,4
Cc1ccc(S(=O)(=O)N2[C@@H](c3cccc(Cl)c3)C(C(=O)OC(C)(C)C)=CC[C@H]2c2cccc(Cl)c2)cc1,-1,0,-3,5,-1,.,.

# Screening results deposited in PubChem BioAssay by The Scripps Research Institute Molecular Screening Center.
